This note sets out measurements from PubChem BioAssay (Tox21).

Structures are written as SMILES. Where “and” joins values, the source holds several entries; their conditions need not be identical. Equal entries are not always repeated. Results filed as inconclusive are left out. A structure can be active in one record and inactive in another. Calls of active or inactive are those of the source. Unless noted, the call rests on the fitted dose curve; in most records, active means well fitted curve in the direction sought with a large enough effect in the repeat runs; inconclusive means weak or mixed curves; inactive means no such curve, though single readings can be large; an effect the other way counts as inactive or inconclusive.

Test [1] in a line: qHTS assay to identify small molecule antagonists of the glucocorticoid receptor (GR) signaling pathway - cell viability counter screen (AID 720693). Further: nearly all actives have a fitted effect of over 55% in size.
Test [2] in a line: qHTS assay for identifying genotoxic compounds that show differential cytotoxicity against isogenic chicken DT40 cell lines with known DNA damage response pathways - wild type cell line (AID 743012). Further: nearly all actives have a fitted effect of over 60% in size. Further: potency means the concentration at half of the fitted maximal effect. Put shortly:
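Quantitative HTS on parental DT40 cells: 40 h compound treatment at 37 C/5% CO2, with viability then determined by CellTiter-Glo luminescence. Values serve as the DNA repair-proficient reference for differential cytotoxicity.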
For orientation: In qHTS, concentration-response curves come from the screen itself.

Test [3] in a line: qHTS assay for identifying genotoxic compounds that show differential cytotoxicity against isogenic chicken DT40 cell lines with known DNA damage response pathways - Rev3 mutant cell line (AID 743014). Further: nearly all actives have a fitted effect of over 55% in size. Further: potency means the concentration at half of the fitted maximal effect.
A short description of test [4]: qHTS assay for identifying genotoxic compounds that show differential cytotoxicity against isogenic chicken DT40 cell lines with known DNA damage response pathways - Rad54/Ku70 mutant cell line (AID 743015). Further: nearly all actives have a fitted effect of over 60% in size. Further: potency means the concentration at half of the fitted maximal effect.
The nature of test [5]: qHTS assay to identify small molecule antagonists of the androgen receptor (AR) signaling pathway - cell viability counter screen (AID 743033; further: nearly all actives have a fitted effect of over 45% in size; further: potency means the concentration at half of the fitted maximal effect).
Test [6] has as its target Androgen receptor (Homo sapiens) (UniProt P10275). Nature of the test: qHTS assay to identify small molecule agonists of the androgen receptor (AR) signaling pathway (AID 743036; active means well fitted activation curve with a large enough effect in the signal ratio in the repeat runs, with a control signal flat, not every such curve was filed as active; the % refers to the signal ratio). The procedure, abridged: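 Reporter line: GeneBLAzer AR-UAS-bla-GripTite (HEK293). Steps: plate cells, 4 h rest, add compounds, 16 h at 37C, add LiveBLAzer B/G substrate, 2 h at RT, read fluorescence.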

The target is the same in test [7]. The experiment in a line: qHTS assay to identify small molecule agonists of the androgen receptor (AR) signaling pathway using the MDA cell line (AID 743040; further: nearly all actives have a fitted effect of over 20% in size). The procedure, abridged: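 MDA-kb2 breast carcinoma cells stably carrying an MMTV-driven luciferase reporter (AR- and GR-responsive) were seeded and held 5 h at 37C, 0% CO2, then exposed to compounds in DMSO for 16 h. Luminescence was read 30 min after ONE-Glo addition.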

Test [8] in a line: qHTS assay to identify small molecule antagonists of the androgen receptor (AR) signaling pathway using the MDA cell line - cell viability counter screen (AID 743041; further: nearly all actives have a fitted effect of over 45% in size; further: potency means the concentration at half of the fitted maximal effect). The procedure, abridged:
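MDA-kb2 AR-luc human breast carcinoma cells (MMTV-luciferase, AR/GR responsive) were treated with compounds plus R1881 agonist for 16 h at 37 °C. Viability was read as CellTiter-Fluor fluorescence in the same wells as the reporter assay.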

The target of test [9] is Androgen receptor (Homo sapiens) (UniProt P10275). Nature of the test: qHTS assay to identify small molecule antagonists of the androgen receptor (AR) signaling pathway using the MDA cell line (AID 743042; further: nearly all actives have a fitted effect of over 55% in size). The procedure, abridged:
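MDA-kb2 cells (human breast carcinoma, stably carrying an MMTV-luciferase reporter responsive to AR and GR) were plated at 3,000 cells/well and preincubated 5 hr at 37C, then given compound plus R1881 agonist for 16 h. ONE-Glo luminescence was read.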

Test [10] can be described thus: qHTS assay to identify small molecule antagonists of the thyroid receptor (TR) signaling pathway - cell viability counter screen (AID 743064). Further: nearly all actives have a fitted effect of over 50% in size. The procedure, abridged: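 Plate GH3.TRE-Luc cells; incubate 4 h at 37 °C; add compound, then T3 to 1 nM final; incubate 23.5 h; add CellTiter-Fluor; incubate 30 min at 37 °C, 5% CO2; read fluorescence.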

Androgen receptor (Homo sapiens), sequence (P10275 whole entry, looked up): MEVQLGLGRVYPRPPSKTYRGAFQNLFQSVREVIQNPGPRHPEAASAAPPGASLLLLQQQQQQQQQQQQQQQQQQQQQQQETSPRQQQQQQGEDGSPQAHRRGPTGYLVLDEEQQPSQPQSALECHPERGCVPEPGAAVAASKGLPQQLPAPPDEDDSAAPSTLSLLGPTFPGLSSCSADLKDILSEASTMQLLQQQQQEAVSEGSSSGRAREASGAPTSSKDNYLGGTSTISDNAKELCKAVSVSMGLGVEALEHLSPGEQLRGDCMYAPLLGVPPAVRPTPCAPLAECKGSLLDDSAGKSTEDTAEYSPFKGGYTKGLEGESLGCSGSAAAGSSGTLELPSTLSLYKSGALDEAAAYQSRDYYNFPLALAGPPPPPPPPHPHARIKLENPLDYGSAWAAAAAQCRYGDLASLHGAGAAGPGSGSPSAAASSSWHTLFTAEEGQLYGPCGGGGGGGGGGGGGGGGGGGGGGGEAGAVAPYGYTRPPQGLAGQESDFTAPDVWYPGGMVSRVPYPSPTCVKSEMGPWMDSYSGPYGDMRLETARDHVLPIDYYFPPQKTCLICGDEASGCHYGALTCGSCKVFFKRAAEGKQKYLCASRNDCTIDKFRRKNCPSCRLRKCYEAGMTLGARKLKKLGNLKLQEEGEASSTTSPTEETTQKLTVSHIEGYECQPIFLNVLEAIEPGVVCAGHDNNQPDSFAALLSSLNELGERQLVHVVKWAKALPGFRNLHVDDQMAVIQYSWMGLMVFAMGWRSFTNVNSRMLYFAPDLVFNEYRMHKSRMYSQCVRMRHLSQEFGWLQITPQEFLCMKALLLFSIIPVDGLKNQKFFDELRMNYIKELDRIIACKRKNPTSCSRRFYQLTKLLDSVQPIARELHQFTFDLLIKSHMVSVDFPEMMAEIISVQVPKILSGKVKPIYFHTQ

As for `C=C(C)C(=O)OCCOC(=O)C(=C)C`, the Potency result in test [1], in [2], in test [3], in test [4], in [5] and in [7] was “inactive” throughout. Also, the Potency entry in test [8] and in test [9] was “inactive” throughout. Further, the outcome in [6] was inactive.
Regarding `C=CC(C)(CCC=C(C)C)OC(C)=O` (stereo not drawn), the Potency result in [1], in test [2], in test [4] and in [5] was “inactive” in each case. For the same compound, the Potency result in test [3] is “inactive and 54.5 µM (active)”.
Turning to `CC(=O)C1(C)CC2=C(CCCC2(C)C)CC1C` (stereo not drawn), the Potency entry in test [1], in [2], in test [3], in test [5], in [7] and in test [9] was “inactive” in each case. Moreover, in test [4], the Potency entry was “inactive and 54.5 µM (active)”. Also, the outcome in [6] was inactive.
With `Cc1cccc(N(C)C(=S)Oc2ccc3ccccc3c2)c1`, the Potency result in test [1], in test [5], in test [8] and in test [10] was “inactive” each time. Moreover, the Potency result in test [2] is “inactive and 30.6 µM (active)”; in test [3] it was “inactive and 43.3 µM (active)”; in test [4], “inactive and 30.6 µM (active)”.
Consider `CCOCCOCCO`, for which the Potency entry in test [1], in test [2], in test [3], in [4], in test [5] and in [7] was “inactive” in each case. Moreover, the Potency result in test [9] and in test [10] was “inactive” each time. The outcome in test [6] was inactive.
For the compound `CCCCC/C=C/C=C/C=O`, the Potency entry in test [1], in test [5] and in test [8] was “inactive” throughout. Besides, the Potency in [2] was 19.3 µM (active); in test [3] it was “inactive and 21.7 µM (active)”; in [4], “inactive and 17.2 µM (active)”.
Consider `O=[N+]([O-])c1ccc2c(c1)Cc1ccccc1-2`, for which the Potency entry in test [1], in test [2], in test [3], in test [4], in test [5] and in test [8] was “inactive” throughout.
As to `CCC(C)(O)CCCC(C)C` (stereo not drawn), the Potency result in [1], in test [2], in test [3], in test [4] and in test [5] was “inactive” in each case.
For `O=CCCCC=O`, the Potency result in test [1], in test [5], in test [8] and in test [10] was “inactive” throughout. Moreover, the Potency in test [2] was 6.11 µM (active); in test [3] it was 2.17 µM (active); in test [4], “inactive and 2.73 µM (active)”.
As to `CC(C)Oc1ccc2c(=O)c(-c3ccccc3)coc2c1`, the Potency result in [1] and in test [5] was “inactive” each time. Further, the Potency is 6.68 µM (active) in test [2], 4.22 µM (active) in test [3] and 9.44 µM (active) in [4].
`CCOC(=O)C(C#N)=C(c1ccccc1)c1ccccc1`: the Potency entry in test [1], in test [5] and in test [8] was “inactive” each time. For the same compound, the Potency in test [2] was 23.7 µM (active) and 17.2 µM (active); in test [3], 26.6 µM (active) and 15.4 µM (active); in [4], 19.3 µM (active).
As to `CC1=CCC(C(C)(C)O)CC1` (stereo not drawn), the Potency result in test [1], in [2], in test [3], in test [4], in test [5] and in test [7] was “inactive” each time. In addition, the Potency entry in test [8] and in [9] was “inactive” throughout. For the same compound, the call in [6] was inactive.
In the case of `CCCCCCCCCCCO`, the Potency result in test [1] and in [5] was “inactive” throughout. In addition, the Potency entry in test [2] is “inactive and 48.6 µM (active)”; in [3], “inactive and 54.5 µM (active)”; in [4], “inactive and 61.1 µM (active)”.
With `O=P(O)(O)O`, the Potency result in test [1], in [2], in test [3], in test [4], in test [5] and in test [8] was “inactive” throughout.
With `CNCCCC12CCC(c3ccccc31)c1ccccc12`, the Potency result in [1] was “inactive”. Also, the Potency in test [2] was 10.6 µM (active) and 6.86 µM (active); in test [3] it was 21.1 µM (active) and 12.2 µM (active); in [4], 13.3 µM (active) and 6.86 µM (active); in test [5] it was “inactive and 43.6 µM (active)”; in test [8], 61.1 µM (active).
As for `Nc1ccc(Nc2ccccc2)cc1`, the Potency result in [1], in test [5] and in test [8] was “inactive” in each case. Besides, the Potency was 30.6 µM (active) in test [2]; 67.8 µM (active) and 54.5 µM (active) and 34.4 µM (active) in test [3]; 54.5 µM (active) and 43.3 µM (active) in test [4].
With `CCCCC(CC)COC(=O)c1ccc(N(C)C)cc1` (stereo not drawn), the Potency result in test [1], in test [2] and in [5] was “inactive” each time. Moreover, the Potency entry in test [4] is “inactive and 43.3 µM (active)”.
As for `O=c1oc(=O)c2cc3c(=O)oc(=O)c3cc12`, the Potency result in test [1], in test [2], in test [3], in test [4], in [5] and in test [10] was “inactive” throughout.
As to `CC(CCC(=O)O)(c1ccc(O)cc1)c1ccc(O)cc1`, the Potency entry in test [1], in test [2], in test [3], in test [4], in [5] and in test [8] was “inactive” each time. In test [10], the Potency entry was “inactive”.
Take `COc1ccc(OC)c(C(O)CNC(=O)CN)c1` (stereo not drawn): the Potency result in test [1], in test [2], in test [4], in test [5] and in test [8] was “inactive” in each case.
`Cc1cccc([N+](=O)[O-])c1C`: the Potency result in test [1], in test [2], in test [4], in [5], in test [7] and in test [8] was “inactive” in each case. Moreover, the Potency entry in [9] and in test [10] was “inactive” each time. Also, the compound was classed as inactive in [6].
Consider `C[C@]12CCC(=O)C=C1CC[C@@H]1[C@@H]2C(=O)C[C@@]2(C)[C@H]1CC[C@]2(O)C(=O)CO`, for which the Potency entry in test [1], in [5], in test [8] and in test [10] was “inactive” each time. Further, the Potency result was “inactive and 61.1 µM (active)” in test [2]; “inactive and 61.1 µM (active)” in [3]; “inactive and 68.6 µM (active)” in test [4].
For `OC1CCCCCCCCCCC1`, the Potency entry in [1], in test [2], in test [4], in test [5] and in test [8] was “inactive” each time.
On to `CC(C)(C)NC(=O)[C@H]1CC[C@H]2[C@@H]3CC[C@H]4NC(=O)C=C[C@]4(C)[C@H]3CC[C@]12C`, for which the Potency entry in test [1], in test [2], in test [5] and in test [8] was “inactive” each time. For the same compound, in test [4], the Potency result is “inactive and 68.6 µM (active)”.
